5HT1E antag: antagonists of human 5-HT1E serotonin receptor. CHO 5-HT1E Ga15 NFAT-bla reporter, FRET, antagonist. 65,000 tested, 0.99% active. inhibition, % at 6 µM;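 active = inhibition above a set limit, the mean inhibition across every tested compound plus 3 SD, cut at about 29% in these data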;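 also: signal is the 460 over 535 nm emission ratio of beta-lactamase substrate; 0% = agonist plus DMSO wells and 100% = wells without agonist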
5HT1a antag: antagonists of human 5-HT1a serotonin receptor; CHO 5-HT1a Ga15 NFAT-bla reporter, antagonist mode; 62,000 tested, 0.68% active; AID 612; inhibition, % at 10 µM; P08908;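 active = inhibition above the mean of all tested compounds plus 3 SD, cut at about 43% in these data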;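 also: receptor stimulated by 5-CT agonist at 100 nM near EC80; beta-lactamase reporter measured by ratiometric fluorescence of a cleavable substrate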
Target sequence (P08908 whole entry, looked up): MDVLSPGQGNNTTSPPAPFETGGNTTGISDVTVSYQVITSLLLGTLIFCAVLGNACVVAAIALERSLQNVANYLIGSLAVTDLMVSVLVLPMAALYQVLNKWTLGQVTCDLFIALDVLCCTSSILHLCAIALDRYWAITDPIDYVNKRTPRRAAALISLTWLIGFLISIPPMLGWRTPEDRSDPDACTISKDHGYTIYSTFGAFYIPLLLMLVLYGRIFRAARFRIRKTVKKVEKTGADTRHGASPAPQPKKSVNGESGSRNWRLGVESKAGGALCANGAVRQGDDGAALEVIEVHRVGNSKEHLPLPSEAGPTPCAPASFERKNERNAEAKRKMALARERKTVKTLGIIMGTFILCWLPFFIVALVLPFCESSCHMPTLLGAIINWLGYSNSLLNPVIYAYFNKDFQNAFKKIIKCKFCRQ
5HT1a ag: activates the human 5-HT1a serotonin receptor | P08908 | CHO 5-HT1a Ga15 NFAT-bla reporter, FRET ratio; 0% basal, 100% maximal reference agonist | activation, % at 10 µM | 65,000 tested, 0.56% active;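 active = activation above the screen-wide mean activation plus 3 SD, cut at about 19% in these data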;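 also: 0% = DMSO wells and 100% = 5-CT at EC100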
5HT1E ag: agonists of human 5-HT1E serotonin receptor | 65,000 tested, 0.69% active | activation, % at 6 µM | CHO 5-HT1E Ga15 NFAT-bla reporter, FRET; 0% DMSO wells, 100% control agonist wells | P28566;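 active = activation above a set limit, the screen-wide mean activation plus 3 SD, cut at about 8.5% in these data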;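 also: 100% = positive control agonist at 1 µM giving full maximal response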
HER2 expr 66K: Her2 kinase expression inhibition; SKBR-3 HER2 protein level, AlphaScreen, 18-24 h; hits give low values; 65,000 tested, 0.69% active; HER2 level % of control, % at 10 µM;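 active = HER2 level under 5% of the carrier-only control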;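 also: 100% = DMSO carrier and 0% = 500 nM PU-H71 HSP90 inhibitor; lower value means stronger loss of Her2 protein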
The depositor's hits bear a star. Shown are actives, neighbours in structure and some others; about 3% of the full set was active somewhere.

`CC1(C)CC(=O)c2c(noc2-c2ccccc2)C1` gave 5HT1E antag -7, 5HT1a antag -1, 5HT1a ag -1, 5HT1E ag 0 and HER2 expr 66K 107.
Cc1ccc(-n2nc(C)c3c2OC(N)=C(C#N)C3c2ccc(F)cc2)cc1 (configuration not stated) was read as 5HT1E antag -2, 5HT1a antag 15, 5HT1a ag -3, 5HT1E ag 2 and HER2 expr 66K -28*.
O=C(Nc1nc(=O)c2ccccc2s1)c1ccccc1 was read as 5HT1E antag 3, 5HT1a ag 0, 5HT1E ag 0 and HER2 expr 66K 37.
Screening O=C1c2[nH]nc(-c3ccccc3O)c2C(c2ccccc2F)N1Cc1ccco1 (configuration not stated) returned 5HT1E antag -2, 5HT1a antag 43*, 5HT1a ag 5, 5HT1E ag 0 and HER2 expr 66K 92.
For COc1ccc(CCN2C(=O)c3[nH]nc(-c4ccccc4O)c3C2c2ccccc2)cc1OC (configuration not stated) the results were 5HT1E antag 6, 5HT1a antag 35, 5HT1a ag 1, 5HT1E ag 1 and HER2 expr 66K 22.
For CCCCSc1nc(N)c(C#N)c(-c2cccs2)c1C#N the results were 5HT1E antag 32*, 5HT1a ag 3, 5HT1E ag 0 and HER2 expr 66K 126.
`Cc1ccc(-c2nnn(CC(=O)N(c3cccc(F)c3)C(C(=O)NC3CCCC3)c3ccco3)n2)o1` (configuration not stated) gave 5HT1E antag 32*, 5HT1a antag 27, 5HT1a ag -1, 5HT1E ag 1 and HER2 expr 66K 71.
Screening Cc1cc(/C=N/n2cnnc2)c(C)n1-c1cc(Cl)ccc1Cl returned 5HT1E antag 40*, 5HT1a antag 52*, 5HT1a ag -5, 5HT1E ag -1 and HER2 expr 66K 101.
Screening C=CCSc1nc(N)c(C#N)c(-c2ccccc2)c1C#N returned 5HT1E antag 41*, 5HT1a antag 7, 5HT1a ag -1, 5HT1E ag -1 and HER2 expr 66K 85.
For O=C(NC1CCCCC1)C(c1ccco1)N(Cc1cccnc1)C(=O)C1COc2ccccc2O1 (configuration not stated) the results were 5HT1E antag 6, 5HT1a antag 27, 5HT1a ag 3, 5HT1E ag 0 and HER2 expr 66K 97.
For N=c1c(C(=O)NCc2ccco2)cc2c(=O)n3ccccc3nc2n1Cc1ccc(Cl)cc1 the results were 5HT1E antag -16, 5HT1a antag 13, 5HT1a ag 27*, 5HT1E ag 5 and HER2 expr 66K 97.
COc1ccc(Nc2ccc3c(c2)=NC2(CCCCC2)[N+]=3[O-])cc1 was read as HER2 expr 66K -56*.
Cc1cc(C(=O)OCC(=O)Nc2cc(C(F)(F)F)ccc2N2CCOCC2)c(C)o1 was read as 5HT1E antag 5, 5HT1a antag 25, 5HT1a ag -1, 5HT1E ag 1 and HER2 expr 66K 88.
`Cn1cc(C(=O)NCCc2ccccc2)c(=O)c2cc(S(=O)(=O)N3CCOCC3)ccc21` gave 5HT1E antag 5, 5HT1a antag -3, 5HT1a ag -2, 5HT1E ag 77* and HER2 expr 66K 89.
Screening CC1CCN(C(=O)CSc2nc3cccnc3n2C)CC1 returned 5HT1E antag 6, 5HT1a antag -12, 5HT1a ag 89*, 5HT1E ag -1 and HER2 expr 66K 98.
`COc1ccccc1N1CCN(CC(=O)c2ccc3ccn(C(C)=O)c3c2)CC1` gave 5HT1E antag 8, 5HT1a antag 15, 5HT1a ag 8, 5HT1E ag 30* and HER2 expr 66K 80.
O=C(CSc1nnc(COc2ccccc2)n1-c1ccccc1)c1cccs1 was read as 5HT1E antag 4, 5HT1a antag 8, 5HT1a ag -4, 5HT1E ag 0 and HER2 expr 66K 103.
`O=C(NCc1ccc(N2CCCC2=O)cc1)Nc1cccc(Cl)c1` gave 5HT1E antag 7, 5HT1a antag 8, 5HT1a ag 0, 5HT1E ag 0 and HER2 expr 66K 81.
`OCCN1CCN(c2nc(-c3ccccc3)c3cc(Cl)ccc3n2)CC1` gave 5HT1E antag 6, 5HT1a antag -20, 5HT1a ag 18, 5HT1E ag 7 and HER2 expr 66K 37.
For COc1ccccc1C(=O)NC(=Nc1nc2ccccc2o1)NC(=O)c1ccccc1OC the results were 5HT1E antag 41*, 5HT1a ag 0, 5HT1E ag 0 and HER2 expr 66K 53.
`COC(=O)c1ccc2c(=O)n(Cc3ccc4c(c3)OCO4)c(SCC(=O)N3CCCC3)nc2c1` gave 5HT1E antag 12, 5HT1a antag 5, 5HT1a ag 96*, 5HT1E ag -5 and HER2 expr 66K 109.
Screening CS(=O)(=O)N1CCC(C(=O)Nc2ccccc2Sc2ccccc2)CC1 returned 5HT1E antag 2, 5HT1a antag 12, 5HT1a ag 0, 5HT1E ag 0 and HER2 expr 66K 113.
For COc1ccccc1-n1c(SCC(=O)N2CCCCC2)nnc1-c1ccccc1O the results were 5HT1E antag -3, 5HT1a antag 4, 5HT1a ag 1, 5HT1E ag 0 and HER2 expr 66K 119.
For COc1cc2c(cc1OC)/C(=C/C(=O)N1CCOCC1)NC(C)(C)C2 the results were 5HT1E antag 30*, 5HT1a antag 0, 5HT1a ag -1, 5HT1E ag 0 and HER2 expr 66K 103.
`FC(F)(F)c1cccc(N2Cc3ccccc3C2)c1` gave 5HT1E antag -10, 5HT1a antag 6, 5HT1a ag -1, 5HT1E ag 11* and HER2 expr 66K 93.
Screening CCn1c2ccccc2c2nnc(SCCCn3c(=O)[nH]c4ccccc43)nc21 returned 5HT1E antag 26, 5HT1a antag 19, 5HT1a ag 2, 5HT1E ag 2 and HER2 expr 66K 51.
`Cc1c(C(=O)OCCOC(C)C)[nH]c2c1C(=O)CC(C)(C)C2` gave 5HT1E antag 9, 5HT1a antag 0, 5HT1a ag 2, 5HT1E ag 1 and HER2 expr 66K 63.
For O=S(=O)(CCSc1ccccn1)c1nc2ccccc2s1 the results were 5HT1E antag 8, 5HT1a antag 42, 5HT1a ag -3, 5HT1E ag 0 and HER2 expr 66K -8.5*.
O=C(Cn1ncn2c(cc3ccccc32)c1=O)NCCC1=CCCCC1 was read as 5HT1E antag 8, 5HT1a antag 32, 5HT1a ag -2, 5HT1E ag 0 and HER2 expr 66K 94.
For Cc1cccc(CSC2=NCCN2C(=O)c2ccc(Br)o2)c1 the results were 5HT1E antag 5, 5HT1a antag 13, 5HT1a ag -3, 5HT1E ag 0 and HER2 expr 66K 83.
Screening Cc1c(C(=O)OCc2ccccc2)[nH]c2c1C(=O)CC(c1ccco1)C2 (configuration not stated) returned 5HT1E antag 84*, 5HT1a antag 58*, 5HT1a ag 1, 5HT1E ag -1 and HER2 expr 66K 45.

Screening results as filed in PubChem BioAssay.
